From PMC13494018
Unmarked numbers belong to inactive results. How the calls were made is not given here.

Target: CD276, Q5ZPR3
Sequence (Q5ZPR3 whole entry): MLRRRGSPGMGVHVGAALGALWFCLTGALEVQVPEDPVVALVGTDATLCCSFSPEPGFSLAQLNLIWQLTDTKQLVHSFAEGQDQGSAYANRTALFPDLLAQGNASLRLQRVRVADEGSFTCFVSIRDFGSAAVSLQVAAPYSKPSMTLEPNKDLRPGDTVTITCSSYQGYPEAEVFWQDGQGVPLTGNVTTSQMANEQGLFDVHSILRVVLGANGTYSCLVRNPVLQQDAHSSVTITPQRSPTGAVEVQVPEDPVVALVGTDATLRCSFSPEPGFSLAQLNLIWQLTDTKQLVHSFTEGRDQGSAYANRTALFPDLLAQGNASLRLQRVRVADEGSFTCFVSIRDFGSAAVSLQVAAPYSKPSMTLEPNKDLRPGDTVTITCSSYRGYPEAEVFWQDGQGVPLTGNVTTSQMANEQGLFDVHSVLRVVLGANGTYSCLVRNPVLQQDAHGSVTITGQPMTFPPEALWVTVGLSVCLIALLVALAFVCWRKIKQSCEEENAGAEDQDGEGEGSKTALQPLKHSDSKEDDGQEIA

B1: design_486_d4f32670-1303-4d79-8413-1b14cb3eff50_2076_dldesign_0_cycle1_af2pred (protein)
chain: AALVGEAMVLLAEVAAAGPPEVRAKASAAIAALAAGDLETALKLAKEAAELLKKAGKEYEPAAKKAEEAAKLLKEAAAAAA
binding in a display sort: not found

B2: design_487_778f5c6d-c470-43b8-8f82-464af6177e08_421_dldesign_0_cycle1_af2pred (protein)
chain: SDAKLAVEAARSAAIAAIELAKQGAWQGAELARQNMKKAAEKALKLGAADPSVKEEVEKEVNAIVKETDAALAAEKAAR
binding in a display sort: not found

B3: design_487_778f5c6d-c470-43b8-8f82-464af6177e08_1130_dldesign_0_cycle1_af2pred (protein)
chain: MTTEETARQQRENVEQVGRVAGLPEQAAELARAMEERAIREGLSNEEIIAEASRLSAQINRQALAAAQAA
binding in a display sort: not found

B4: design_486_d4f32670-1303-4d79-8413-1b14cb3eff50_2148_dldesign_0_cycle1_af2pred (protein)
chain: GSAAYEFAKEAIERALKAAEELKKLDPEEGKKLIEKVEKLKKELEANKDNAQKAARIAIEALQIEQEAQQKIAALKAA
binding in a display sort: not found

B5: design_487_778f5c6d-c470-43b8-8f82-464af6177e08_560_dldesign_0_cycle1_af2pred (protein)
chain: GAAKLAQGALNMAKAQLAYLEKALAAGAADPANAAAYKAKAKEALEQLKTFATAATLVDPAAAPEGDAILKEAEAKYKALSAAIAAA
binding in a display sort: not found

B6: design_487_778f5c6d-c470-43b8-8f82-464af6177e08_256_dldesign_0_cycle1_af2pred (protein)
chain: GEALEKAKEYEKEANEAAAKGKATTPAEGALYFLKAAALYAKAAEEYKKAGDEKNAKEAEAKAKEATANMIALSKQAIAA
binding in a display sort: not found

B7: design_487_778f5c6d-c470-43b8-8f82-464af6177e08_1117_dldesign_0_cycle1_af2pred (protein)
chain: MNVEEAKAQIEALMNRARGYFMRGAALAGTPEGAALNAKGAALLAEAEALAKEAGPEAQKVFAELKAKMDAAVNAVAN
binding in a display sort: not found

B8: design_487_778f5c6d-c470-43b8-8f82-464af6177e08_1105_dldesign_0_cycle1_af2pred (protein)
chain: AAQLALARATLIAAADSLERLAAQAGPAYAPVAAEAAALRAAAEAGTLTADEANAALGRLLDQMEAISAEIR
binding in a display sort: not found

B9: design_487_778f5c6d-c470-43b8-8f82-464af6177e08_452_dldesign_0_cycle1_af2pred (protein)
chain: EEERIQRIAEQVEELIKTAEEALATGTAAGKQAAKQLALAAATVLSSVDPELGAKVKEVAKTGTAEEAIKAAKEALEEIKKK
binding in a display sort: not found

B10: design_487_778f5c6d-c470-43b8-8f82-464af6177e08_1277_dldesign_0_cycle1_af2pred (protein)
chain: EKEEAKKKAEELLKEIKKLAKEAAASDAETANKYLAKAVETAKELYELAKKIGEEGKELAKEANAALAAAAKAAMDKVQ
binding in a display sort: not found

B11: design_486_d4f32670-1303-4d79-8413-1b14cb3eff50_1885_dldesign_0_cycle1_af2pred (protein)
chain: MEEAGEIVERAEEVYKRAKEAAEENAKRNPEKKEEIKKLYEEAVALIQKSLALASQGALEGNQELLKEAKKKLEEAEKVAKEIEKL
binding in a display sort: not found

B12: design_487_778f5c6d-c470-43b8-8f82-464af6177e08_901_dldesign_0_cycle1_af2pred (protein)
chain: DELEKKIKEELEKAKEYLKKGKELFEAGKYKEAAAEFEKAIEYASKAMELAAEAGPKYNKYGVEASKVANEAYKLRQQALAK
binding in a display sort: not found

B13: design_487_778f5c6d-c470-43b8-8f82-464af6177e08_816_dldesign_0_cycle1_af2pred (protein)
chain: GSMEELAKLRAEAEEKLAAAQAVVERPAETVTLEELNAALAQAVEAARLFQEVGDRELLAEAFRVAATLAARAVEVAA
binding in a display sort: not found

B14: design_487_778f5c6d-c470-43b8-8f82-464af6177e08_613_dldesign_0_cycle1_af2pred (protein)
chain: EEAEKERARAIIEKASAKLDALAAEAEERDPALGAQARALRDSLAATAQTYIETGSPTGRAGLNSLAAFLA
binding in a display sort: not found

B15: design_487_778f5c6d-c470-43b8-8f82-464af6177e08_1159_dldesign_0_cycle1_af2pred (protein)
chain: DTAAALAAAAAAAAALAKADPALAPAALAITQANLAAILDLAEETKAANPEVPAAVGETFNTAITTASTAYATALKLAQ
binding in a display sort: not found

B16: design_487_778f5c6d-c470-43b8-8f82-464af6177e08_1035_dldesign_0_cycle1_af2pred (protein)
chain: VEEIVERVNAALARATRAALAGGPEAAARTAELMRRAAEAVRLAREDPEAGKKIADEVEAEVDALLAAVA
binding in a display sort: not found

B17: design_487_778f5c6d-c470-43b8-8f82-464af6177e08_920_dldesign_0_cycle1_af2pred (protein)
chain: ESVREAARKVKELAEALAAQAKAAGDEEAAKLAEEAAKLAEEAEKKAEEDPEEAKRLIVEALRLLNRAFALLVAAS
binding in a display sort: not found

B18: design_487_778f5c6d-c470-43b8-8f82-464af6177e08_501_dldesign_0_cycle1_af2pred (protein)
chain: MDRAVEIAVASLKHAVKQAIAAAEKIDPELAKKVEEEGKKKIEEAAASDSATAVEIAIEALKKLSELSKKARA
binding in a display sort: not found

B19: design_486_d4f32670-1303-4d79-8413-1b14cb3eff50_1718_dldesign_0_cycle1_af2pred (protein)
chain: MSAGEIALANTRAVAKQLIAAGKELGTEEEARKKAEEAIAKVEELAKKGPAGAAEAMKITVEMMKELDKVSKAVEEAE
binding in a display sort: not found

B20: design_487_778f5c6d-c470-43b8-8f82-464af6177e08_1129_dldesign_0_cycle1_af2pred (protein)
chain: AEELRERMKKSADGAIEVINDLTAYGIAHPEHAALARAALTGLGTNMIAAAAANPVSKELAEKLAAALTAATAAIDAA
binding in a display sort: not found

B21: design_486_d4f32670-1303-4d79-8413-1b14cb3eff50_2179_dldesign_0_cycle1_af2pred (protein)
chain: AQEANDLLAETLETLREGQAAAKELGDEEARLKLVELANKSMTLASQAVAAGGDQELLDKAKEYHAELKKLAKEVKEKA
binding in a display sort: not found

B22: design_487_778f5c6d-c470-43b8-8f82-464af6177e08_1347_dldesign_0_cycle1_af2pred (protein)
chain: AAEAETQAALAQLQATMHELMRIAAQALALGDAELAQEALEAVVKGQEGLADPSIVKATAEEVSAARERLRARVEALRAA
binding in a display sort: not found

B23: design_487_778f5c6d-c470-43b8-8f82-464af6177e08_1334_dldesign_0_cycle1_af2pred (protein)
chain: AGGYAVLAQNTLARARALAAQGPAALPEIEAQARILQQVAEAAAQAGDAEGAATAAANAEQARALAEEARRA
binding in a display sort: not found

B24: design_487_778f5c6d-c470-43b8-8f82-464af6177e08_718_dldesign_0_cycle1_af2pred (protein)
chain: MKKEEAIRALAAAAARAAKLAVDPRTAAVANKALEVVVSAMEEVEASEDEEEAVEIAEKALAEADKLLAEAAKAA
binding in a display sort: not found

B25: design_486_d4f32670-1303-4d79-8413-1b14cb3eff50_2359_dldesign_0_cycle1_af2pred (protein)
chain: DAAKEFAENYEKAAEYVSQIYAKDPAAGEEMQKVLTAKTAEASKLAIAGDLAGAAKVMKEALEIAKKKLEEL
binding in a display sort: not found

B26: design_487_778f5c6d-c470-43b8-8f82-464af6177e08_1099_dldesign_0_cycle1_af2pred (protein)
chain: AAEEVAKKFAKAVLRIALKQIDENAADPELVKKIADNAVKLLNSLSDGAAVAKAEAEKIKAHAEATIAKAKAAKA
binding in a display sort: not found

B27: design_487_778f5c6d-c470-43b8-8f82-464af6177e08_310_dldesign_0_cycle1_af2pred (protein)
chain: AAVLSPEQAGGTFRALATSIRLAAEAGDLDSAEALAAAGLQLAENQPAVAPLVNKAKEEAAKLTPKEAALKLADAFEQAGDALLA
binding in a display sort: not found

B28: design_487_778f5c6d-c470-43b8-8f82-464af6177e08_420_dldesign_0_cycle1_af2pred (protein)
chain: AEEKIKEANRLFQEGARKMVQGLQLAAQGKKEEAEKELTEAIELFTKASKLAKEAGDERLAESAEKAAKEAKAQLAAVKAA
binding in a display sort: not found

B29: design_487_778f5c6d-c470-43b8-8f82-464af6177e08_1381_dldesign_0_cycle1_af2pred (protein)
chain: MVEKAIEMVEKATKEAAARAPAKAEEIKKLGEKFKKEVEYLGKLNPESGLVMARGAVGALKDIADKEAKA
binding in a display sort: not found

B30: design_486_d4f32670-1303-4d79-8413-1b14cb3eff50_2004_dldesign_0_cycle1_af2pred (protein)
chain: KKAEILAAGNALVVELLAEAEKAAKAAKAAGDPEAANQALVEAAKGAAKIHALMVKGAPVEELKKEAEAAKKKIKALAE
binding in a display sort: not found

B31: design_487_778f5c6d-c470-43b8-8f82-464af6177e08_978_dldesign_0_cycle1_af2pred (protein)
chain: KSPTEQVAEYAAKVRAKAPKGEEIARLLFSYNAAYQADPAKGKEKEKELKALAKENPEAKEYVEAAVAAVKA
binding in a display sort: not found

B32: design_487_778f5c6d-c470-43b8-8f82-464af6177e08_1075_dldesign_0_cycle1_af2pred (protein)
chain: AAAEEAKKLVKEAKALLKAAEATGNLALAQAALEKALEAIALGAEVNKERPLPVAVEAVRLAGRAYALVRQLTA
binding in a display sort: not found

B33: design_487_778f5c6d-c470-43b8-8f82-464af6177e08_749_dldesign_0_cycle1_af2pred (protein)
chain: GAEEALLAEARALLARAQGLLIEAAKQLKTDPAAAIKLAEEAKKLAEKAKELAKKLGRRGPGLQAMADAVIDSAKALKAQAEAAL
binding in a display sort: not found

B34: design_487_778f5c6d-c470-43b8-8f82-464af6177e08_1348_dldesign_0_cycle1_af2pred (protein)
chain: AEKKREEAKKLVEEAKKLAEKGDFEKAVEKLREAVALDPSVIGEALEAVKVIAEKNPAAAPAASLAIIRAAQEA
binding in a display sort: not found

B35: design_487_778f5c6d-c470-43b8-8f82-464af6177e08_620_dldesign_0_cycle1_af2pred (protein)
chain: GAKSKALQKLFQQANELHKLAIAAKKPEAKKIYNEAAGTALDFAEKAQAGGDEEAEKLAKEAEKIAKEAKEKALAIE
binding in a display sort: not found

B36: design_486_d4f32670-1303-4d79-8413-1b14cb3eff50_1967_dldesign_0_cycle1_af2pred (protein)
chain: DAEVEKLQAQIRTAGLILMASSSPEKAEEALKRTKEAVELAKKNPEEGLKLAEEIAEEAKKVGTPEQAAVIDSVFK
binding in a display sort: not found

B37: design_487_778f5c6d-c470-43b8-8f82-464af6177e08_509_dldesign_0_cycle1_af2pred (protein)
chain: GEAFSKEALEKGKEAAKKAEESTDPEAKTLYIKAASNYYGAAALALSPESAPLAKERAAKGDEYRAKADAL
binding in a display sort: not found

B38: design_487_778f5c6d-c470-43b8-8f82-464af6177e08_100_dldesign_0_cycle1_af2pred (protein)
chain: MDKEQVYETAAKMLEEGAELVKAGEETKPAGLAKAKAAALLVLGVDPEVGEKVLKLVEEAEKADQEKAAKLIEEAAKLVKE
binding in a display sort: not found

B39: design_487_778f5c6d-c470-43b8-8f82-464af6177e08_89_dldesign_0_cycle1_af2pred (protein)
chain: SEAEKEAEKAEKLVEELRANPKVPLEKAKELAKAIQELAKLDPEKGAEMASKAVAVILEKGKEIPGETINAILTGVSKAHAIINA
binding in a display sort: not found
